# The source made the active and inactive calls.
# System: Wnt5a (protein binding on small-molecule microarray)
# Assay: Wnt5a binders on small-molecule microarray, primary screen, biophysical, 635/667 nm fluorescence (AID 1142);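 further: fluorescence read at 667 nm with signal to noise per printed feature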
# Details: 635 nm fluorescence, higher = more signal
row,SMILES,composite z-score
1,CS(=O)(=O)CCOC(=O)C1=CC(c2ccc(CO)cc2)=CC(C2CC2)N(Cc2sc3ccccc3c2Cl)C=C1C(=O)OCCS(C)(=O)=O (stereo not drawn),-0.0091
2,CCCCNC(=O)c1ccc(C#CC(C)(C)C)c(OC(C)=O)c1,0.0744
3,O=C1C2C=CC(C(O)c3ccco3)N(Nc3ccccc3F)C2C(=O)N1c1ccccc1 (stereo not drawn),0.0072
4,COc1cc(NN2C(C(O)c3ccco3)C=CC3C(=O)N(C)C(=O)C32)cc(OC)c1OC (stereo not drawn),0.259
5,COC(=O)[C@@]1(Cc2ccc(F)cc2)[C@H]2c3cc(C(=O)N(C)C)n(CCc4ccc(OC)c(Br)c4)c3C[C@H]2CN1C(=O)c1ccccc1,1.88
6,CC(C)[Si](C#CCCCC#N)(O[C@H](c1ccccc1)c1cn(Cc2ccccc2)nn1)C(C)C,0.125
7,COCCOC(=O)N1C(=O)[C@@]2(c3cc(C#CC4(O)CCCCCC4)ccc31)[C@H](C(=O)Nc1nc3ccccc3s1)[C@H]1C(=O)O[C@H](c3ccccc3)[C@H](c3ccccc3)N1[C@@H]2c1ccc(O)cc1,0.62

# System: not listed separately
# Assay: cell viability in Huh7 cells, primary screen, cytotoxicity control for HCV replication inhibitor project, CellTiter-Glo luminescence, basal, 48 h (AID 1143);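 further: Huh7 hepatoma cells carrying a hepatitis C replication reporter with no stimulus; test concentration not given here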
# Details: Huh7 HCV replicon, higher = more signal, called active from +8 up or from −8 down
row,SMILES,z-score
1,CCC#CCN(Cc1ccccc1Br)[C@H](/C=C/C1CC1)[C@@H](O)Cc1ccccc1,-2.43 (inactive)
2,CCCCN1CC=CC23O[C@@H]4/C=C\CCCOC(=O)C4[C@H]2C(=O)N(CCO)[C@@H]3C1=O (stereo partly drawn),-0.211 (inactive)
3,C=CCNC(=O)[C@@H]1[C@H]2C(=O)O[C@H](c3ccccc3)[C@H](c3ccccc3)N2[C@H](c2ccccc2OCCO)[C@@]12C(=O)N(C(=O)OCCOC)c1ccc(C#CC3(O)CCCCCC3)cc12,-4.26 (inactive)
4,O=C(C1N=C(c2ccc(OCCCO)cc2)N(c2ccccc2)O1)N1CCCCC1 (stereo not drawn),-0.163 (inactive)
5,CN(C)CCCCCCNC(=O)[C@@H]1C[C@@H]2C(=O)N3CCC[C@H]3C(=O)N2[C@@H]1c1cccc(OCCO)c1,-0.0705 (inactive)
6,COC(=O)[C@@]1(Cc2ccccc2)[C@H]2c3cc(C(=O)N(C)C)n(Cc4ccc(C)o4)c3C[C@H]2CN1C(=O)c1ccccc1,-4.01 (inactive)
7,O[C@@H](Cc1ccccc1)[C@@H](/C=C/C1CC1)N(CC#Cc1ccccc1)Cc1ccccc1Br,-1.72 (inactive)
8,COCC(=C=CC[C@H](O)c1ccc(OCCO)cc1)CCO,0.287 (inactive)
9,NCCCCCNC(=O)[C@H]1C[C@H]2C(=O)N3CCC[C@H]3C(=O)N2[C@H]1c1cccc(OCCO)c1,-0.0422 (inactive)
10,CCCC[C@@H]1C[C@H]1[C@@H](NC(=O)c1cccs1)c1ccccc1C(F)(F)F,-1.37 (inactive)
11,CCOC(=O)C[C@H]1[C@H](OC(=O)Cc2ccc3c(c2)OCO3)[C@@H](NC(=O)C2CCCCC2)c2cc(OCCCO)ccc2N1C(=O)c1ccccc1,-0.0136 (inactive)
12,COc1cc(C(O)C2C=CC3C(=O)N(C)C(=O)C3N2Nc2ccccc2)cc(OC)c1OC (stereo not drawn),0.338 (inactive)
13,COc1ccc([Si](C)(C)[C@@H]2[C@@H](CC(=O)N3Cc4ccccc4C[C@H]3CO)O[C@]3(C(=O)N(Cc4ccc(N5C(=O)c6cccc7cccc5c67)cc4)c4ccccc43)[C@H]2C)cc1,-2.28 (inactive)
14,C=CCC(OC(C)=O)[C@@H]1[C@@H](N(Cc2ccc(-c3cccc(C(F)(F)F)c3)o2)C(=O)c2ccc(-c3ccccc3)cc2)c2cc(OCCCO)ccc2N1C(=O)Cc1ccc2ccccc2c1 (stereo partly drawn),-0.165 (inactive)
15,C=CCNC(=O)[C@H]1[C@@H]2C(=O)O[C@@H](c3ccccc3)[C@@H](c3ccccc3)N2[C@@H](c2ccccc2OCCO)[C@]12C(=O)N(C(=O)OCCOC)c1ccc(C#CC3(O)CCCCCC3)cc12,-5.57 (inactive)
16,COc1ccc([Si](C)(C)[C@@H]2[C@@H](CCO)O[C@]3(C(=O)N(Cc4cccc(NC(=O)[C@H](C)O)c4)c4ccccc43)[C@H]2C)cc1,-8.02 (active)
17,CCCCC[C@H]1OC[C@@]23C=C(Br)[C@@H](CC12)[C@@]1(CO1)C3=O (stereo partly drawn),-0.473 (inactive)
18,C=CCN1Cc2ccccc2[C@@H]2OC(c3ccc(OCCCO)cc3)=N[C@]2(CC=C)C1=O,-2.51 (inactive)

row,SMILES,z-score
1,Cc1ccc(NN2C(C(O)c3c(F)cccc3Cl)C=CC3C(=O)N(C4CCCCC4)C(=O)C32)cc1 (stereo not drawn),-3.26 (inactive)
2,CCCCC(CC)C(O)C1C=CC2C(=O)N(c3ccccc3)C(=O)C2N1Nc1ccc(C#N)cc1 (stereo not drawn),0.308 (inactive)
3,NC(=O)[C@H]1[C@@H]2C(=O)O[C@@H](c3ccccc3)[C@@H](c3ccccc3)N2[C@@H](c2ccc(OCCO)cc2)[C@]12C(=O)Nc1ccc(C#CCCO)cc12,-0.532 (inactive)
4,CCC1=C2CN(Cc3ccccc3)[C@@H](C(=O)Cc3ccccc3)C2C=CCC1 (stereo partly drawn),-3.57 (inactive)
5,[N-]=[N+]=Nc1ccccc1C[C@]1(C(=O)NCC(O)CO)COC(c2ccc(OCCCO)cc2)=N1 (stereo partly drawn),-0.231 (inactive)
6,CCCC=C(CCC)[C@@H](NP(=O)(c1ccccc1)c1ccccc1)c1ccc(-c2ccccc2)cc1,-1.53 (inactive)
7,CCOC(=O)C[C@H]1[C@H](OC(=O)c2ccc(C(=O)c3ccccc3)cc2)[C@@H](NC(=O)c2ccc(-c3ccccc3)cc2)c2cc(OCCCO)ccc2N1C(=O)Cc1ccc(OC)cc1,0.128 (inactive)
8,CO[C@H]1O[C@H](CO)[C@@H](OC(=O)CCc2ccccc2)[C@@H]2OC(=O)[C@@H](Cc3ccccc3)C/C=C/C[C@H](Cc3ccccc3)C(=O)O[C@@H]12,-2.33 (inactive)
9,CCOC(=O)C1=C[C@@H](c2ccccc2)N(S(=O)(=O)c2ccc(C)cc2)[C@H]1c1ccc(OC)cc1,-2.61 (inactive)
10,[N-]=[N+]=Nc1ccccc1C[C@]1(C(=O)NCCN2CCOCC2)COC(c2ccc(OCCCO)cc2)=N1,-1.06 (inactive)
11,COc1ccc([Si](C)(C)[C@H]2[C@H](CC(=O)N3Cc4ccccc4C[C@H]3CO)O[C@@]3(C(=O)N(Cc4ccc(N5CCOC5=O)cc4)c4ccccc43)[C@@H]2C)cc1,-3.64 (inactive)
12,CS(=O)(=O)CCOC(=O)C1=CC(c2ccc(CO)cc2)=CC(C2CC2)N(Cc2sc3ccccc3c2Cl)C=C1C(=O)OCCS(C)(=O)=O (stereo not drawn),-4.22 (inactive)
13,CCCCNC(=O)c1ccc(C#CC(C)(C)C)c(OC(C)=O)c1,-1.7 (inactive)
14,O=C1C2C=CC(C(O)c3ccco3)N(Nc3ccccc3F)C2C(=O)N1c1ccccc1 (stereo not drawn),0.761 (inactive)
15,COc1cc(NN2C(C(O)c3ccco3)C=CC3C(=O)N(C)C(=O)C32)cc(OC)c1OC (stereo not drawn),1.06 (inactive)
16,COC(=O)[C@@]1(Cc2ccc(F)cc2)[C@H]2c3cc(C(=O)N(C)C)n(CCc4ccc(OC)c(Br)c4)c3C[C@H]2CN1C(=O)c1ccccc1,-4.65 (inactive)
17,CC(C)[Si](C#CCCCC#N)(O[C@H](c1ccccc1)c1cn(Cc2ccccc2)nn1)C(C)C,-0.507 (inactive)
18,COCCOC(=O)N1C(=O)[C@@]2(c3cc(C#CC4(O)CCCCCC4)ccc31)[C@H](C(=O)Nc1nc3ccccc3s1)[C@H]1C(=O)O[C@H](c3ccccc3)[C@H](c3ccccc3)N1[C@@H]2c1ccc(O)cc1,-0.804 (inactive)

# Source: PubChem BioAssay
